From PubChem BioAssay
Only some compounds are listed: those with a hit (about 14% of all), similar ones and a draw of the others.
FBPA Giardia inh = qHTS Assay for Inhibitors of Fructose-1,6-bisphosphate Aldolase from Giardia Lamblia; purified Giardia FBPA; 290,000 compounds, 0.71% hits; A8B2U2; Potency, µM (highest dose often 59.6 µM), for inactives: at the highest dose activity, negative = inhibition, hits mostly inhibitors; further: potency means the concentration at half of the fitted maximal effect; on the % scale 0 is the no-effect control and ±100 the full control effect; nearly all actives have a fitted effect of over 55% in size
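40 nM FBPA preincubated 10 min at RT with compound (up to 57.5 uM final), then substrate plus GAPDH/TPI/NAD/arsenate coupling and diaphorase/resazurin added. Fluorescence read after 20 min at RT, 525/598 nm.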
NS1 inh = qHTS Assay for Inhibitors of Influenza NS1 Protein Function. Potency, µM (series often up to 46.1 µM), for the others: at the highest dose activity, positive = more growth. 270,000 compounds, 0.4% hits. AID 2326, 2010; calls by dose curve; further: potency means the concentration at half of the fitted maximal effect; actives are rising curves; nearly all actives have a fitted effect of over 50% in size
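Compounds were scored for reversing the slow growth caused by influenza A NS1 in S. cerevisiae, measured by optical density at 600 nm. Assay medium contained 2% galactose at pH 6.0; NS1-free yeast of the same strain were the positive control.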
Cycloheximide cs = Cycloheximide Counterscreen for Small Molecule Inhibitors of Shiga Toxin | cell reporter, cycloheximide protein synthesis inhibition counterscreen | max response, % | 300,000 compounds, 12% hits | AID 2314, 2010; in the data active means max response mostly above about 13%, no sharp cut-off; inactive means mostly below about 14%; further: read at 38.3 µM for the half of the compounds with a filed dose; 0% is about no effect
LmPK inh = qHTS Assay for Inhibitors of Leishmania Mexicana Pyruvate Kinase (LmPK). 290,000 compounds, 0.37% hits. Potency, µM (titrated, usually from 57.5 µM), inactives show at the top dose activity change, negative = inhibition, hits mostly inhibitors. purified LmPK, Kinase-Glo ATP luminescence, 1 h; further: potency means the concentration at half of the fitted maximal effect; on the % scale 0 is the no-effect control and ±100 the full control effect
Target sequence (Q27686 whole entry, looked up): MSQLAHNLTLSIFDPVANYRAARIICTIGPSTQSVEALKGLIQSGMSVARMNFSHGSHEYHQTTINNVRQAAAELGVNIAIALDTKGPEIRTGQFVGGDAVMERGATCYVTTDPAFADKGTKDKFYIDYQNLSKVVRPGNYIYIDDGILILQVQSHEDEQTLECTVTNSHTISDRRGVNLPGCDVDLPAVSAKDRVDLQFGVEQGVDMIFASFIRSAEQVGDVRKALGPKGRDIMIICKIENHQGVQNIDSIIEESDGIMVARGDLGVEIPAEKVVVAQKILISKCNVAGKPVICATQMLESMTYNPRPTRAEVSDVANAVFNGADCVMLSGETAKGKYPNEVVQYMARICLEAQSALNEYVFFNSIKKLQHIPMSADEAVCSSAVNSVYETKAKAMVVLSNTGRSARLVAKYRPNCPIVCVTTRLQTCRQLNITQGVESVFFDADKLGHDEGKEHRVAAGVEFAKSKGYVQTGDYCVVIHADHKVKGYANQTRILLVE
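Pyruvate kinase activity monitored as ATP production (luciferase luminescence). Conditions: 0.1 nM enzyme, 0.5 mM PEP, 0.1 mM ADP, 1 h, RT; normalized against uninhibited and no-enzyme wells.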
Shiga inhibitor = A qHTS for Small Molecule Inhibitors of Shiga Toxin. Vero cells, Shiga toxin protein synthesis inhibition reporter. inhibition, % at 38.7 µM. 290,000 compounds, 9.2% hits. AID 2315, 2010; in the data active means inhibition mostly above about 28%, no sharp cut-off; inactive means mostly below about 43%; further: 0% is about no effect
Numbers without * were called inactive; ? = inconclusive; nt = not tested or not shown; [ ] = dose if it differs, or a comment. Unless noted, the call rests on the fitted dose curve; in most records, active means well fitted curve in the direction sought with a large enough effect; inconclusive means small, poorly fitted or top-dose-only effect, or another doubt; inactive means no such curve, though single readings can be large; an effect the other way counts as inactive or inconclusive.

SMILES	FBPA Giardia inh	NS1 inh	Cycloheximide cs	LmPK inh	Shiga inhibitor
Clc1ccc(SCc2cn3cccnc3n2)cc1	-4.2%	-50.1%	26.6*	-0.8%	96.9*
CCn1cc(/C=N\NC(=O)c2csc3ccccc23)c(C)n1	-7.8%	0.0%	44.4*	3.2%	82.3
Cc1onc(-c2ccccc2Cl)c1C(=O)Nc1ccc(Cl)cn1	-0.2%	-5.6%	10.5*	0.0%	12.5
Nc1nc2ccccc2n1C(=O)c1ccc(F)cc1	-13.3%	-1.2%	16.3*	25.1µM*	48.6
CC(=O)N(C)C1=C(O)c2ccccc2C(=O)C1=O	nt	-2.1%	-4.6	-6.6%	18.4
Cc1cc(NC(=O)CCC(=O)N(Cc2ccc(F)cc2)C(C(=O)NC2CCCC2)c2ccco2)no1 (stereo not drawn)	-3.5%	2.7%	-2.3	-3.1%	-22.7
COC(=O)c1sccc1NC(=O)Nc1ccccc1F	-13.9%	-6.3%	-3.2	14.1µM*	10.6
COc1ccc(OCc2cc(C(=O)N3CCCC(OC)C3)no2)c2ccccc12 (stereo not drawn)	-27.0%	-33.1%	50.4*	2.5%	92.4*
O=C(CSc1ncn[nH]1)Nc1nc(-c2ccccc2)cs1	-8.7%	1.8%	10.5	-5.6%	28.4
N#C/C(=C\Nc1ccccn1)C(=O)C1CC1	nt	0.0%	nt	nt	nt
CN1C(=O)c2ccc(C(=O)NCc3ccco3)cc2C1=O	nt	8.8%	3.9	-7.0%	-8.4
Cc1cc(C)cc(/C=C/C2OCC(O)C2Oc2ccc(C3CCCC3)cc2)c1 (stereo not drawn)	1.7%[12.9 µM]	nt	nt	nt	nt
COC(=O)C1=C(C(=O)OC)[C@@H]2N(C)c3ccc(OC)cc3[C@@]23C[C@@H](C(=O)OC)N(S(=O)(=O)c2cccs2)C3=N1	-1.5%[12.9 µM]	nt	nt	-0.3%[11.5 µM]	nt
C/C(=N\OCC(=O)NCC(F)(F)F)c1cc2ccccc2o1	1.6%	0.7%	53.0*	4.3%	70.6*
Cc1cc(COc2ccccc2)oc1C(=O)O	7.2%	-9.1%	7.2	20.7%	nt
COC(=O)N/N=C(\C)c1ccc(Br)cc1	-0.2%	-14.0%	11.8	-0.9%	-4.4
CCN1CCN(CCCNC(=O)CN2C(=O)c3cccnc3Oc3ccc(Cl)cc32)CC1	nt	-1.8%	-5.6	0.8%	-7.9
Cn1c(O)c(/C=C2\C=Nc3ccccc32)c(=O)n(C)c1=O	3.2%	-1.4%	-4.2	-7.8%	9.8
Cc1ccccc1OCC(O)CN1C(=O)c2ccccc2C1=O (stereo not drawn)	3.8%	-5.9%	37.1*	-0.6%	38.7*
CCc1ccc(N(CC(=O)NCCc2ccccc2)C(=O)CCC(=O)Nc2ccccn2)cc1	16.5%	-11.1%	-5.2	-2.9%	-10.2
O=C(Nc1nc2ccccc2[nH]1)Nc1ccccc1F	-1.3%	-3.3%	34.6*	0.3%	99.2*
Cn1ccnc1SCc1cn2ccccc2n1	-7.1%	1.6%	29.9*	-16.1%	82.3*
COc1ccc(NC2=C(Cl)C(=O)N(CCc3ccccc3)C2=O)c(OC)c1	-8.7%	-3.6%	73.0*	-2.7%	58.7*
Cc1noc(C)c1S(=O)(=O)N1CCc2nc(-c3ccccc3)c3c(c2C1)CO[C@@H](C)C3	5.2%[12.9 µM]	nt	nt	-1.4%[11.5 µM]	nt
CCCNC(=O)CN1CCN(c2cc3ccccc3c(Cl)n2)CC1	-8.1%	-37.9%	-1.5	-0.9%	1.0
SMILES	FBPA Giardia inh	NS1 inh	Cycloheximide cs	LmPK inh	Shiga inhibitor
O=C(Cn1nc(C(=O)O)c2ccccc2c1=O)Nc1ccccc1C(F)(F)F	2.1%	10.3%	2.7	10.7%	0.4
O=C(O)CSCC(=O)Nc1ccc(Cl)cc1C(F)(F)F	8.1%	0.0%	-3.5	-0.6%	-5.7
CC1=NN(Cc2ccccc2)C(=O)/C1=C\c1ccc(N(C)C)cc1	-2.5%	-11.3%	31.0*	-9.4%	32.3*
O=C(Cn1cnc2scc(-c3ccccc3)c2c1=O)NCc1ccco1	-1.0%	-0.5%	6.6	-1.1%	-6.3
Cc1ccc(-c2nnc(/C=C/c3ccccc3)o2)cc1	-1.0%	-23.5%	50.2*	-5.1%	147.5*
CC(=O)Oc1c(/C=C(\C#N)C(N)=O)[nH]c2ccccc12	?	-19.6%	21.5	-13.4%	10.8
O=C(Nc1ccc2oc(-c3ccccc3F)nc2c1)c1ncn[nH]1	9.0%	3.4%	52.1*	-4.3%	79.8*
Cc1ccc(/C(O)=C2/C(=O)C(=O)N(CCN3CCOCC3)C2c2ccccn2)cc1 (stereo not drawn)	?	?	33.8*	2.8%	105.3*
Brc1ccc(-c2nnc(-c3ccc4c(c3)OCO4)o2)o1	0.1%	-12.0%	35.0*	-12.6%	111.3*
c1cncc(C2Nc3ccccc3-c3nc4ccccc4n32)c1 (stereo not drawn)	-6.8%	-32.0%	30.5*	1.7%	29.2*
CC1Sc2ccc(S(=O)(=O)CCC(=O)NC3CCCCC3C)cc2NC1=O (stereo not drawn)	nt	7.9%	-1.4	7.2%	-3.0
COc1ccc(C2=Nn3c(nnc3-c3cc(OC)cc(OC)c3)SC2)cc1	-4.2%	nt	9.4	nt	7.1
CN(C(=O)c1ccc(NC(=O)c2ccco2)cc1)c1ccccc1	-2.7%	-1.7%	34.8*	-28.7%	76.9*
S=c1[nH]nc(-c2ccc(Cl)cc2Cl)n1Cc1ccccc1	21.3%	11.2%	3.7	?	20.8
COC(=O)C1=C(c2ccc(OC)cc2)OC(=O)C1(C)C	3.4%	16.2%	-2.8	-0.5%	-9.8
CC(C)OC(=O)CSc1nnnn1-c1ccc2c(c1)OCCO2	6.0%	-1.6%	35.4*	-3.6%	64.1*
CC(=O)c1c(C)oc2ccc(OCc3ccccc3)cc12	-7.4%	-47.4%	30.7*	1.1%	62.8*
CC1(C)CC23C(=O)CCC(O)C2(C)CCC13 (stereo not drawn)	-1.7%	nt	nt	nt	nt
CCc1cc(CN2CCOCC2)c(NC(=O)c2ccccc2)s1	-11.6%	nt	26.5*	-4.0%	78.9*
COc1ccc(/C=N/NC(=O)c2cccnc2)cc1O	-0.1%	-4.5%	18.9*	7.3%	nt
COc1ccc(NC(=O)c2cccc(NC3=NC4CS(=O)(=O)CC4S3)c2)cc1Cl (stereo not drawn)	-11.3%	-6.4%	1.6	-1.6%	0.7
CCOCCn1cnc2sc(C(=O)NCCCN3CCOCC3)c(C)c2c1=O	nt	5.4%	7.9	-2.7%	11.9
CCC(=O)Nc1cccc(-c2ccc(N3CCC(C)CC3)nn2)c1	4.0%	3.0%	44.9*	-18.6%	63.8*
CCOC(=O)c1ccc(N)cc1	1.1%	nt	nt	nt	nt
COC1=C/C(=C/c2c(N)n3nc(-c4ccc(C)cc4)sc3nc2=O)C=CC1=O	-3.3%	14.5%	54.5*	-2.5%	76.2*
COC(=O)c1sc(NC(=O)CSc2nnnn2C)nc1C	-3.0%	-8.5%	29.2*	1.7%	121.5*
CSc1ccc(NC(=O)NCCCN2CCC(Cc3ccccc3)CC2)cc1	1.5%	-0.6%	-3.1	3.4%	-4.8
CCN(CC)c1ccc(NC(=O)c2cc(Cl)ccc2OC)cc1	-5.6%	-13.8%	8.3	-2.4%	7.1
COc1ccccc1O	39.4%	23.6%	4.7	-8.5%	-3.4
